This is a sample that favours compounds with a hit; in the whole collection about 19% have one here.
KB-V1 cytotox: qHTS assay for MDR1-selective chemotherapeutics: Primary screen using the drug-selected MDR subline cells KB-V1; KB-V1 MDR cells viability, CellTiter-Glo, 72 h; Potency, µM (series often up to 46.1 µM), actives largely listed as cytotoxic; 3.4% of 400,000 active; AID 1347076, 2019; further: nearly all actives have a fitted effect of over 60% in size
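Drug-selected KB-V1 cells, grown in DMEM lacking phenol red with 10% FBS, receive compound titrations; after three days at 37 degrees C, surviving cell ATP is quantified by CellTiter-Glo luminescence and responses normalized and curve-fitted.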
DT40 TDP1 no CPT: qHTS for Inhibitors of human tyrosyl-DNA phosphodiesterase 1 (TDP1): qHTS in cells in absence of CPT. Potency, µM (doses to about 46.2 µM), for inactives: at the top dose activity change, negative = growth inhibition, most hits filed as inhibitors. 15% of 420,000 active. DT40 Tdp1-/- hTDP1 cells, no CPT, ATP luminescence, 48 h; further: nearly all actives have a fitted effect of over 55% in size
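Readout: luminescence from CellTiter-Glo after 30 min in the dark at RT. Cells: DT40 Tdp1-/- with stable hTDP1, 400/well. Exposure: compounds alone, ≥48 hr, 37 °C.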
HT1080 IDH1KD tx: qHTS for induction of synthetic lethality in tumor cells producing 2HG: qHTS for the HT-1080-IDH1KD cell line; HT-1080 IDH1 knockdown viability, ATP luminescence, 48 h; Potency, µM (series often up to 46.1 µM), inactives show top-dose activity, negative = toxicity, usual class: cytotoxic; 2% of 360,000 active;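 further: 0% = DMSO wells and -100% = cell-free medium wells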
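IDH1KD HT-1080 cells, 750/well, RPMI + 5% FBS; compound pinned after 2 h settling; 48 h, 37 °C; CellTiter-Glo luminescence; % activity normalised to DMSO and no-cell wells; curves fitted, classed by r2 and efficacy.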
HT1080NT lethal: qHTS for induction of synthetic lethality in tumor cells producing 2HG: qHTS for the HT-1080-NT fibrosarcoma cell line. Potency, µM (highest dose often 46.1 µM), for inactives: at the top dose activity, negative = less viability, usual class: cytotoxic. HT-1080-NT fibrosarcoma viability, CellTiter-Glo ATP luminescence, 48 h. 1.6% of 360,000 active;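 further: NT is the 2HG producing partner of a matched IDH1 knockdown line; 0% = DMSO-treated cells and -100% = media-only wells without cells; nearly all actives have a fitted effect of over 55% in size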
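750 cells/well, RPMI + 5% FBS; 2 h settle, compound pin-transfer, 48 h at 37 degrees C. CellTiter-Glo 10 min RT, luminescence. Normalized to DMSO and media-only wells.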
DT40 TDP1 CPT: qHTS for Inhibitors of human tyrosyl-DNA phosphodiesterase 1 (TDP1): qHTS in cells in presence of CPT; chicken DT40 Tdp1-/-;hTDP1 cells + 20 nM CPT, ATP luminescence, 48 h; Potency, µM (highest dose often 46.2 µM), without a hit: at the top dose activity change, negative = growth inhibition, most hits filed as inhibitors; 12% of 420,000 active; further: nearly all actives have a fitted effect of over 55% in size
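Chicken DT40 Tdp1-/- cells complemented with human TDP1, 400 cells/well, exposed to compounds plus 20 nM camptothecin for at least 48 h at 37 C; viability read as ATP content by CellTiter-Glo luminescence.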
KB-3-1 cytotox: qHTS assay for MDR1-selective chemotherapeutics: Primary screen using the parental adenocarcinoma cell KB-3-1; 1.4% of 400,000 active; Potency, µM (titrated, usually from 46.1 µM), hits mostly cytotoxic; AID 1347075, 2019; KB-3-1 viability, CellTiter-Glo ATP luminescence, 72 h; further: nearly all actives have a fitted effect of over 60% in size
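Cells are dispensed, compounds pinned in, plates held at 37 °C for 72 h, then CellTiter-Glo is added and luminescence read after 10 minutes. Cell line: parental KB-3-1 in phenol-red-free DMEM, 10% FBS.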
An asterisk follows results filed as active; ! = not confirmed by another sample. The call rests on the fitted dose curve; in most records, active means well fitted curve in the direction sought with a large enough effect; inconclusive means small, poorly fitted or top-dose-only effect, or another doubt; inactive means no such curve, though single readings can be large; an effect the other way counts as inactive or inconclusive. Unless noted, on the % scale 0 is the no-effect control and ±100 the full control effect; potency means the concentration at half of the fitted maximal effect.

`CCn1cc([N+](=O)[O-])c(C(=O)N2N=C(c3cccc4ccccc34)CC2c2ccccc2O)n1` (configuration not stated) gave KB-V1 cytotox inactive, DT40 TDP1 no CPT 13µM*, HT1080 IDH1KD tx 18µM*, HT1080NT lethal inconclusive, DT40 TDP1 CPT inconclusive and KB-3-1 cytotox inactive.
`CC(=O)N[C@@H](Cc1c[nH]c2ccccc12)C(=O)NCCc1ccc(S(N)(=O)=O)cc1` gave KB-V1 cytotox inactive, DT40 TDP1 no CPT -24%, HT1080 IDH1KD tx 4%, HT1080NT lethal 14%, DT40 TDP1 CPT 30% and KB-3-1 cytotox inactive.
Cc1ccc(C(C(=O)NCc2ccc(F)cc2)N(Cc2ccco2)C(=O)c2snc(C(N)=O)c2N)o1 (configuration not stated) was read as KB-V1 cytotox inconclusive, DT40 TDP1 no CPT 15µM*, HT1080 IDH1KD tx -20%, HT1080NT lethal inconclusive, DT40 TDP1 CPT 15µM* and KB-3-1 cytotox inactive.
Screening COc1cc(-c2noc(C)c2C(=O)NCCc2ccccc2)cc(OC)c1OC returned KB-V1 cytotox inactive, DT40 TDP1 no CPT inconclusive, HT1080 IDH1KD tx -3%, HT1080NT lethal 0%, DT40 TDP1 CPT inconclusive and KB-3-1 cytotox inactive.
CC(O)CNc1ncnc2nc[nH]c12 (configuration not stated) was read as KB-V1 cytotox inactive, DT40 TDP1 no CPT -7%, HT1080 IDH1KD tx 14%, HT1080NT lethal 25%, DT40 TDP1 CPT -3% and KB-3-1 cytotox inactive.
`CCOC(=O)c1c(C)oc2c1c(C=NC1CCS(=O)(=O)C1)c(O)c1ccccc12` (configuration not stated) gave KB-V1 cytotox inconclusive, DT40 TDP1 no CPT 21µM*, HT1080 IDH1KD tx 2%, HT1080NT lethal 10%, DT40 TDP1 CPT 23µM* and KB-3-1 cytotox inconclusive.
NC(Cc1ccccc1)c1csc(Nc2ccc(C(F)(F)F)cn2)n1 (configuration not stated) was read as KB-V1 cytotox inconclusive, DT40 TDP1 no CPT 21µM*, HT1080 IDH1KD tx inconclusive, HT1080NT lethal inconclusive, DT40 TDP1 CPT 21µM* and KB-3-1 cytotox inconclusive.
CCOC(=O)[C@]12CCC=C1N(Cc1ccc3c(c1)OCO3)C(=O)[C@H](CC(=O)NCc1ccc(OC)c(OC)c1)C2 was read as KB-V1 cytotox inactive, DT40 TDP1 no CPT inconclusive, HT1080 IDH1KD tx 1%, HT1080NT lethal -2%, DT40 TDP1 CPT inconclusive and KB-3-1 cytotox inactive.
Screening Cc1oc2ncnc(N3CCCCC3)c2c1C(=O)N1CCN(c2ccc(Cl)cc2)CC1 returned KB-V1 cytotox inactive, DT40 TDP1 no CPT inconclusive, DT40 TDP1 CPT -19% and KB-3-1 cytotox inactive.
COc1ccc(C#Cc2c(-c3ccsc3)oc3ccc(N4CCOCC4)cc23)cc1 was read as KB-V1 cytotox inactive, DT40 TDP1 no CPT -20%, HT1080 IDH1KD tx 5%, HT1080NT lethal -1%, DT40 TDP1 CPT inconclusive and KB-3-1 cytotox inactive.
For COc1ccc(-c2cc(C(=O)N3CCN(c4ccccc4OC)CC3)no2)cc1OC the results were KB-V1 cytotox inactive, DT40 TDP1 no CPT 21µM*, HT1080 IDH1KD tx 16%, HT1080NT lethal 0%, DT40 TDP1 CPT -15% and KB-3-1 cytotox inactive.
Screening CCN(CC)S(=O)(=O)c1ccc(C)c(NC(=S)NC2CCCCC2)c1 returned KB-V1 cytotox inactive, DT40 TDP1 no CPT 15µM*, HT1080 IDH1KD tx -9%, HT1080NT lethal -2%, DT40 TDP1 CPT inconclusive and KB-3-1 cytotox inactive.
For C/C(=N\NC(=O)CN1CCN(c2ccc(F)cc2)CC1)c1ccco1 the results were KB-V1 cytotox inactive, DT40 TDP1 no CPT 1%, HT1080 IDH1KD tx 1%, HT1080NT lethal 19%, DT40 TDP1 CPT 5% and KB-3-1 cytotox inactive.
`NC(=O)c1nsc(C(=O)N(Cc2cccnc2)C(C(=O)NCc2ccc(F)cc2)c2ccc(F)cc2)c1N` (configuration not stated) gave KB-V1 cytotox inactive, DT40 TDP1 no CPT -25%, HT1080 IDH1KD tx -4%, HT1080NT lethal -2%, DT40 TDP1 CPT -28% and KB-3-1 cytotox inactive.
`CCN(CC)CCN(C(=O)c1cc2c(ccc3ccccc32)oc1=O)c1nc2cc3c(cc2s1)OCCO3` gave KB-V1 cytotox inactive, DT40 TDP1 no CPT 21µM*, HT1080 IDH1KD tx inconclusive, HT1080NT lethal inconclusive, DT40 TDP1 CPT 18µM* and KB-3-1 cytotox inconclusive.
For CC(C)CN1CCC2(CC1)CCN(C(=O)c1cc(C(F)(F)F)cc(C(F)(F)F)c1)CC2 the results were DT40 TDP1 no CPT -2% and DT40 TDP1 CPT 2%.
For Cn1cc(C(=O)N2CCN(c3cccc(Cl)c3)CC2)c(=O)c2cc(S(=O)(=O)N3CCOCC3)ccc21 the results were KB-V1 cytotox inconclusive, DT40 TDP1 no CPT 9%, HT1080 IDH1KD tx 6%, HT1080NT lethal -2%, DT40 TDP1 CPT 8% and KB-3-1 cytotox inactive.
`O=C1SC(SC(=Nc2ccccc2)Nc2ccccc2)C(=O)N1c1ccccc1` (configuration not stated) gave KB-V1 cytotox inactive, DT40 TDP1 no CPT inconclusive, HT1080 IDH1KD tx 1%, HT1080NT lethal 0%, DT40 TDP1 CPT 15µM* and KB-3-1 cytotox inconclusive.
`CCc1ccc(-c2n[nH]nc2C2=CC(=O)C[C@H](c3ccc(F)cc3)C2)cc1` gave KB-V1 cytotox inconclusive, DT40 TDP1 no CPT 2.9µM*, HT1080 IDH1KD tx -9%, HT1080NT lethal -21%, DT40 TDP1 CPT inconclusive and KB-3-1 cytotox inconclusive.
O=C(Nc1cccc2ccccc12)c1csc([C@@H]2O[C@H](CO)[C@H](O)[C@H](O)[C@H]2O)n1 was read as KB-V1 cytotox inactive, DT40 TDP1 no CPT -5%, HT1080 IDH1KD tx 0%, HT1080NT lethal 21%, DT40 TDP1 CPT -8% and KB-3-1 cytotox inactive.
`C#CC(C)(CC)NC(=O)c1cc2nc(C3CC3)cc(C(F)(F)F)n2n1` (configuration not stated) gave KB-V1 cytotox inactive, DT40 TDP1 no CPT -7%, HT1080 IDH1KD tx 1%, HT1080NT lethal 10%, DT40 TDP1 CPT 2% and KB-3-1 cytotox inactive.
For Cc1cccc(Nc2nc(NCc3ccco3)nc(N)c2[N+](=O)[O-])c1 the results were KB-V1 cytotox inactive, DT40 TDP1 no CPT -29%, HT1080 IDH1KD tx -10%, HT1080NT lethal 0%, DT40 TDP1 CPT -22% and KB-3-1 cytotox inactive.

Screens deposited in PubChem by National Center for Advancing Translational Sciences (NCATS).
